Screens (PubChem)
GPR151 activ: activates the human receptor GPR151. AID 1508602. Q8TDV0. actives 1% (n = 650,000). activation, % at 11.2 µM. PathHunter beta-arrestin GPR151 cells, luminescence; in the data active = activation above about 4.9%;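 note: 0% = median of compound wells and 100% = cells with positive control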
FBW7 activator: human FBW7 E3 ligase activation, primary screen; actives 0.13% (n = 650,000); AlphaScreen FBW7–phospho-cyclin E peptide binding, activator screen; AID 1259310; normalized activity (activation), % at 26.1 µM; in the data active = normalized activity above about 1.9%;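 note: purified mutant Fbw7 with reduced substrate affinity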
MITF primary: inhibitors of human MITF. AlphaScreen MITF homodimerization, bead proximity signal. O75030. actives 0.91% (n = 650,000). AID 1259374. inhibition, % at 2.6 µM; in the data active = inhibition above about 50%;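 note: 0% = vehicle wells with protein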
TEAD-YAP block: TEAD-YAP interaction inhibition. inhibition, % at 9.12 µM. HEK-TIYL cells, TEAD-Gal4/YAP UAS-luciferase luminescence. actives 1.4% (n = 640,000); in the data active = inhibition above about 32%;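 note: 0% = median of test compound wells and 100% = reference inhibitor wells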
GPR151 confirm: human GPR151 activation, confirmation screen; shares compounds with GPR151 activ; GPR151 PathHunter beta-arrestin cells, luminescence, 90 min; % of EA-reagent control over plate median; activation, % at 11.2 µM; 6,700 tested, under 10 active;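 active = mean percent activation across replicates above the confirmation screen cutoff of 4.91%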
GPR119 counter: counter-screen for GPR151 activators: effect on human GPR119 | GPR119 PathHunter beta-arrestin cells, luminescence, 90 min; 0 = compound-well median, 100 = enzyme-acceptor control | AID 1508611 | activation, % at 11.2 µM | actives 0.3% (n = 6,700) | shares compounds with GPR151 activ;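 active = mean percent activation in the counterscreen above 29.09%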;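 note: counterscreen on off-target GPR119 to flag nonselective hits from the GPR151 activator screen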
Target sequence (Q8TDV5 whole entry, looked up): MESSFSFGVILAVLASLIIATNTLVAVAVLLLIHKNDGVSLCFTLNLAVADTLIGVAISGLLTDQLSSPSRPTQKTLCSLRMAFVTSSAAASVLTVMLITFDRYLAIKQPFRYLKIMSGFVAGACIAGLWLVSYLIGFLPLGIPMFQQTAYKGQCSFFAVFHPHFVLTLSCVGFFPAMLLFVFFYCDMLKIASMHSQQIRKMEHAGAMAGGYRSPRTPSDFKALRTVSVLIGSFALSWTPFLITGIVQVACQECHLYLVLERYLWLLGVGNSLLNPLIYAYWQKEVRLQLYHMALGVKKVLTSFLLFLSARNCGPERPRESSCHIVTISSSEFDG
Numbers without * were called inactive; . = no result shown. Sampled rows, rich in hits. Any-hit rate of the full collection: about 3.5%.

SMILES | GPR151 activ | FBW7 activator | MITF primary | TEAD-YAP block | GPR151 confirm | GPR119 counter
CCCCOc1ccc(C2C(C#N)=C(N)Oc3n[nH]c(CCC)c32)cc1 (stereo unspecified) | 0.0 | 0.1 | 6.8 | 6.9 | . | .
CCCN(CCC)CCN1C(=O)C2C(C(=O)Nc3ccc(F)c(Cl)c3)C3C=CC2(O3)C1C(=O)NC1CCCC(C)C1C (stereo unspecified) | 6.9* | -0.1 | 1.4 | 9.0 | 1.2 | -1.5
O=C(NC(=S)NCc1cccs1)c1cccs1 | 2.3 | -0.1 | 12.7 | 1.9 | . | .
COCCN1C(=O)C(O)=C(C(=O)c2ccc(C)o2)C1c1ccc(C(C)(C)C)cc1 (stereo unspecified) | 7.5* | -0.2 | -1.4 | 7.2 | -0.4 | -1.7
Cc1ccccc1CN1CCc2nnc(C(C)NC(=O)c3ccco3)n2CC1 (stereo unspecified) | 1.6 | 0.1 | 4.3 | -3.2 | . | .
Cc1cccc(N2C(=O)CC(Sc3nc4ccccc4s3)C2=O)c1 (stereo unspecified) | -0.4 | -0.1 | -0.7 | -10.9 | . | .
O=C(Nc1nnc(SCCN2CCCC2)s1)C1CCC1 | 0.2 | 0.1 | 7.8 | 2.3 | . | .
Cc1ccc(-n2ncc3c(SCC(=O)NC(C)(C)C)ncnc32)c(C)c1 | 7.2* | -0.2 | -5.9 | 3.8 | 0.0 | -4.4
O=C(Nc1nc(-c2ccccn2)cs1)c1ccccc1[N+](=O)[O-] | 5.4* | -0.2 | 43.7 | 54.1* | -0.5 | -7.5
COCCCN1C(=O)C(O)=C(C(=O)c2ccco2)C1c1ccc(C(C)(C)C)cc1 (stereo unspecified) | -0.4 | 1.4 | 18.9 | 17.4 | . | .
CC(C)c1nc2ccccc2c2nn(CC(=O)N3CCN(C(=O)c4ccco4)CC3)c(=O)n12 | 15.1* | -0.1 | -6.5 | 9.6 | 0.4 | 3.7
CCOC(=O)C1C(=O)CC(C)(O)C(C(=O)OCC)C1c1ccc(CC)cc1 (stereo unspecified) | 0.8 | 0.1 | 6.2 | 5.2 | . | .
COc1ccc(-c2c(C#N)c(N)nc3sc(C(N)=O)c(N)c23)cc1OC | -0.9 | 0.0 | 17.3 | -7.0 | . | .
O=C(C1CCC(CNc2c(N3CCCC3)c(=O)c2=O)CC1)N1CCc2ccccc21 (stereo unspecified) | 5.3* | -0.1 | 11.3 | -1.0 | -1.4 | -15.1
O=C(O)CCC/C=C/C[C@@H]1[C@@H](/C=C/[C@@H](O)COc2cccc(C(F)(F)F)c2)[C@H](O)C[C@@H]1O | 5.1* | . | 2.0 | . | 1.6 | 7.7
O=C(COc1ccccc1Br)NC1CCCCC1 | 1.3 | -0.2 | -8.5 | -62.2 | . | .
CCCCC[C@@H](O)/C=C/[C@H]1[C@H](O)CC(=O)[C@@H]1CCCCCCC(=O)O | 7.2* | . | 14.0 | . | 0.4 | 3.5
O=C(c1ccc(S(=O)(=O)c2ccc(F)cc2)c([N+](=O)[O-])c1)N1CCN(c2ccc(F)cc2)CC1 | 0.5 | -0.1 | 0.5 | -8.1 | . | .
CCN(CC)CCN1C(=O)c2ccccc2NC1c1ccc(Cl)cc1 (stereo unspecified) | 7.6* | 0.0 | 0.9 | -0.8 | 1.1 | 18.2
O=C(NC1CCS(=O)(=O)C1)/C(=C/c1cn(-c2ccccc2)nc1-c1cccs1)NC(=O)c1ccccc1 (stereo unspecified) | 5.8* | 0.1 | -7.2 | 16.4 | 1.5 | 14.9
CCOC(=O)Cc1ccc(N(Cc2cccs2)S(=O)(=O)c2cccc([N+](=O)[O-])c2)cc1 | -2.2 | -0.4 | 4.0 | 0.6 | . | .
Cc1ccc(N2C(=O)c3ccc(C(=O)OCC(=O)c4ccc(Cl)cc4)cc3C2=O)cc1Cl | 0.1 | 0.0 | -0.6 | 4.2 | . | .
COC(=O)C1=C(C(=O)OC)[C@@H]2N(C)c3ccccc3[C@@]23CCC(=O)N(CCCOC(C)C)C3=N1 | 7.2* | 0.1 | -4.2 | . | -0.9 | -6.9
O=C(CCCc1ccccc1)Nc1ccc(Br)cc1C(=O)O | 5.9* | 0.1 | 8.7 | 0.7 | -0.2 | -6.5
Cc1c(Cl)cccc1N(CC(=O)Nc1ccccc1Cl)S(C)(=O)=O | 0.3 | -0.1 | -11.2 | 4.7 | . | .
SMILES | GPR151 activ | FBW7 activator | MITF primary | TEAD-YAP block | GPR151 confirm | GPR119 counter
C/C(=N/NC(=O)COc1cccc(Cl)c1)c1cccc([N+](=O)[O-])c1 | 6.6* | 0.1 | -11.7 | -1.8 | -0.2 | 1.8
CN1CCN(C(=O)c2ccc(-c3nc(NCc4nc5ccccc5[nH]4)c4ncn(-c5ccccc5)c4n3)cc2)CC1 | 0.5 | 0.0 | 9.3 | 12.5 | . | .
Cc1nc2c3ccccc3n(Cc3cccc(C(F)(F)F)c3)c(=O)n2n1 | 3.6 | 0.2 | -3.2 | -12.6 | . | .
COc1ccc(CCNC(CC(=O)Nc2ccc(Oc3ccccc3)cc2)C(=O)O)cc1 (stereo unspecified) | -0.7 | 0.6 | 1.9 | -4.4 | . | .
CCS(=O)(=O)N1CCN(Cc2ccc(OC)c(OC)c2OC)CC1 | 0.3 | -0.2 | 46.7 | 14.4 | . | .
Cc1cc(NC(=O)C(N)=O)ccc1Br | 5.0* | 0.0 | 3.1 | 3.6 | -0.2 | 4.0
O=C(NCCC1CCCCN1S(=O)(=O)c1cccs1)C(=O)NCc1cccnc1 (stereo unspecified) | 4.1 | 0.2 | 0.5 | 3.5 | . | .
CCOC(=O)C1C(=O)c2ccccc2C1=O | 0.7 | -0.1 | 7.5 | -2.2 | . | .
COC(=O)c1cc2c(N3CCC(Cc4ccccc4)CC3)ncnc2s1 | 5.5* | -0.2 | 5.5 | -1.9 | 1.8 | 6.1
CC(NCCC(=O)c1ccc(F)cc1)C(=O)O (stereo unspecified) | 0.1 | 0.1 | 1.7 | 8.9 | . | .
Cc1ccc(/C=c2\sc3nc(=O)c(C)nn3c2=O)cc1 | 3.0 | 0.2 | 7.2 | -8.8 | . | .
COc1cc(NC(=O)c2cc(N3CCCC3CO)nc3ccccc23)cc(OC)c1OC (stereo unspecified) | 1.3 | 0.1 | -7.1 | -11.9 | . | .
COc1ccc(CN(C)CCN(C)C)c(OC)c1C | 6.6* | 0.0 | 9.3 | 4.2 | 0.6 | -0.4
COc1ccc(C(=O)Nn2c(SCc3ccc(Cl)cc3)nc3ccccc3c2=O)cc1 | 0.2 | 0.1 | -2.4 | 30.3 | . | .
O=C(N/N=C/c1ccncc1)c1cc(Br)ccc1OCc1ccccc1 | 5.1* | 0.0 | 14.8 | -5.0 | 0.5 | -1.8
COc1ccc(CCNC(=O)c2csc(Nc3ccc(C(F)(F)F)cc3)n2)cc1 | 6.2* | -0.1 | 10.3 | -10.6 | 0.5 | 1.8
CC1Sc2ccccc2N(Cc2ccc(C(F)(F)F)nc2)C1=O (stereo unspecified) | 5.4* | 0.6 | 9.4 | -2.7 | 0.4 | 10.8
CS(=O)(=O)Oc1ccc(Cl)cc1/C=C1/N=C(c2cccs2)OC1=O | 5.3* | 0.2 | 1.8 | -5.9 | 0.8 | -2.6
O=S1(=O)N=C(N(CCO)/N=C/c2cccc(O)c2O)c2ccccc21 | 5.9* | -0.2 | 1.5 | -6.5 | 0.2 | -5.8
Cc1cccc(C(=O)Nc2ccc3nc(SCC(=O)NCc4ccccc4)sc3c2)c1 | 0.5 | 0.2 | 8.0 | -21.4 | . | .
CCCC(=O)Nc1sc2c(c1C#N)CCC2 | 0.8 | -0.2 | 1.1 | -20.6 | . | .
COC(=O)CCC(C)C1CCC2C3CC[C@@H]4C[C@H](O)CC[C@]4(C)C3C[C@H](O)[C@]12C (stereo partly specified) | 6.4* | 0.2 | 15.8 | 4.4 | 0.3 | 8.2
CNC(=O)C(=O)NCC(c1ccco1)S(=O)(=O)c1ccc(Cl)cc1 (stereo unspecified) | 5.2* | 0.5 | 10.8 | 17.8 | -0.9 | -7.2
